PubChem BioAssay

Test: modulators of MEP2-GFP levels in yeast, confirmation, S. cerevisiae, flow cytometry GFP, cherry picks (AID 2272;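 active = GFP response above 150% of the DMSO control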;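 also: ratio of well signal to plate DMSO mean so 100% equals DMSO level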)
Conditions: S. cerevisiae MEP2-GFP strain, 3 h, at 10 µM, hits give high values

GFP response vs DMSO, inactive:
COc1ccc(OC)c(C2CC(c3c(-c4ccccc4)c4cc(Cl)ccc4[nH]c3=O)=NN2S(C)(=O)=O)c1 (configuration not stated) 100%
Cc1ccc(/C=C/C(=O)N2CC(C)CC(C)C2)o1 (configuration not stated) 116%
COc1ccc(CCNC2=C(Cl)C(=O)N(CCc3ccc(OC)c(OC)c3)C2=O)cc1OC 108%
O=S1(=O)Nc2c(ccc3cccnc23)-c2ccccc21 112%
O=C(/C=C/c1cc(Br)ccc1O)c1ccco1 122%
COc1cc(NC(C)=O)ccc1NC(=O)c1cc2ccccc2o1 100%
COc1ccc(CC2=CC(=O)c3ccccc3C2=O)cc1 104%
C=CCn1cc(/C=C/c2cc[n+](C)cc2)c2ccccc21 120%
C[n+]1ccc(/C=C/c2c[nH]c3ccc(F)cc23)cc1 120%
CCSc1nnc(NC(=O)c2nc(S(=O)(=O)Cc3ccc(F)cc3)ncc2Cl)s1 104%
COc1ccc(C2c3c(oc4ccccc4c3=O)C(=O)N2CCN2CCOCC2)cc1OC (configuration not stated) 172%
Cc1ccc(C(=O)c2c3ccccc3[n+]([O-])n2CCO)cc1 98.3%
CC(=O)Nc1ccc(S(=O)(=O)NC(CC(=O)NCCC2=CCCCC2)C(C)C)cc1 (configuration not stated) 102%
Cc1ccc(C(=O)NNC(=S)NC(=O)COc2ccccc2)cc1 153%
Cc1occc1-c1nnc(-c2cc([N+](=O)[O-])cc([N+](=O)[O-])c2)o1 123%
Cc1ccc(NS(=O)(=O)c2ccc(CCC(=O)N3CCOCC3)cc2)cc1 96.2%
O=C1Nc2ccc(Br)cc2/C1=C/C1CC=CCC1 (configuration not stated) 133%
CN1CC(=O)NC1=NC(=O)C12CC3CC(CC(C3)C1)C2 97.5%
O=S(=O)(c1ccc(Oc2ccccc2)cc1)N1CCOCC1 100%
COc1cc(NC(=O)c2oc3ccccc3c2C)ccc1NC(=O)c1ccco1 110%
CCCN1CCN(C(=O)c2oc3ccccc3c2NC(=O)COc2ccc(OC)cc2)CC1 102%
COc1cc(/C=C2\N=C(c3ccccc3)OC2=O)ccc1OC(C)=O 112%
COc1ccc(NC(=O)/C(Cl)=C(/Cl)S(=O)Cc2ccccc2)cn1 (configuration not stated) 118%

Test: AGP1-GFP expression modulators, hit retest, confirmation, cell-based, flow cytometry, S. cerevisiae, cherry picks (AID 2273);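 also: median GFP channel fluorescence over the whole cell population gate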
Conditions: S. cerevisiae AGP1-GFP strain, 3 h, at 10 µM

GFP response, % of DMSO, inactive:
O=C(Nc1ccc(NC(=O)c2cc3ccccc3o2)cc1)c1ccc2c(c1)OCCO2 98.6%
Cc1ncc2c(n1)-c1cc(F)ccc1SC2 94.5%
Cc1ccc(S(=O)(=O)Cc2cc(F)c([N+](=O)[O-])cc2[N+](=O)[O-])cc1 105%
C/C(CC(=O)Nc1cc(C)ccn1)=N\NC(=O)c1cccc(F)c1 94.1%
CN=C(NC)SC1CC(=O)N(c2ccccc2)C1=O (configuration not stated) 93.5%
O=C1/C(=C\c2ccc(O)c(O)c2)SC(=S)N1Cc1ccccc1 97.2%
COc1cc(/C=C2\C(=O)N(CCC#N)N=C2C)c(Br)cc1OC(C)C 100%
CCn1c(=O)c(C(=O)Nc2nc3ccccc3[nH]2)c(O)c2ccccc21 96.2%
CC1CN(c2nc3ccccn3c(=O)c2/C=C(\C#N)C(N)=O)CC(C)O1 (configuration not stated) 99.5%
CCOC(=O)CSC1=NC(=O)/C(=C\c2ccc(Cl)cc2)S1 116%
O=C(N/N=C/c1ccccc1Cl)c1cccc(F)c1 98.8%
CCN(CC)CCNC(=O)Cn1c(-c2ccccn2)nc2ccccc21 94.3%
COc1ccc(N2C(=O)C(Cl)=C(Nc3ccccc3OC)C2=O)cc1 98%
COc1ccc(C(=O)/C=C/c2ccccc2C(F)(F)F)cc1 99.7%
O=C(COc1ccc(F)cc1Cl)Nc1nc(-c2ccccn2)cs1 98.8%
COc1ccc(/C=N/NC(=O)C2(C)NC(C)(C)Cc3ccccc32)cc1 (configuration not stated) 99.7%
COc1ccc(OC)c(C2CC(c3c(-c4ccccc4)c4cc(Cl)ccc4[nH]c3=O)=NN2S(C)(=O)=O)c1 (configuration not stated) 96.1%
Cc1ccc(/C=C/C(=O)N2CC(C)CC(C)C2)o1 (configuration not stated) 105%
COc1ccc(CCNC2=C(Cl)C(=O)N(CCc3ccc(OC)c(OC)c3)C2=O)cc1OC 101%
O=S1(=O)Nc2c(ccc3cccnc23)-c2ccccc21 103%
O=C(/C=C/c1cc(Br)ccc1O)c1ccco1 100%
COc1cc(NC(C)=O)ccc1NC(=O)c1cc2ccccc2o1 102%
COc1ccc(CC2=CC(=O)c3ccccc3C2=O)cc1 94.5%
C=CCn1cc(/C=C/c2cc[n+](C)cc2)c2ccccc21 97.8%
C[n+]1ccc(/C=C/c2c[nH]c3ccc(F)cc23)cc1 104%
CCSc1nnc(NC(=O)c2nc(S(=O)(=O)Cc3ccc(F)cc3)ncc2Cl)s1 102%
COc1ccc(C2c3c(oc4ccccc4c3=O)C(=O)N2CCN2CCOCC2)cc1OC (configuration not stated) 105%
Cc1ccc(C(=O)c2c3ccccc3[n+]([O-])n2CCO)cc1 97.6%
CC(=O)Nc1ccc(S(=O)(=O)NC(CC(=O)NCCC2=CCCCC2)C(C)C)cc1 (configuration not stated) 101%
Cc1ccc(C(=O)NNC(=S)NC(=O)COc2ccccc2)cc1 134%
Cc1occc1-c1nnc(-c2cc([N+](=O)[O-])cc([N+](=O)[O-])c2)o1 135%
Cc1ccc(NS(=O)(=O)c2ccc(CCC(=O)N3CCOCC3)cc2)cc1 102%
O=C1Nc2ccc(Br)cc2/C1=C/C1CC=CCC1 (configuration not stated) 111%
CN1CC(=O)NC1=NC(=O)C12CC3CC(CC(C3)C1)C2 92.3%
O=S(=O)(c1ccc(Oc2ccccc2)cc1)N1CCOCC1 94.1%
COc1cc(NC(=O)c2oc3ccccc3c2C)ccc1NC(=O)c1ccco1 102%
CCCN1CCN(C(=O)c2oc3ccccc3c2NC(=O)COc2ccc(OC)cc2)CC1 98.1%
COc1cc(/C=C2\N=C(c3ccccc3)OC2=O)ccc1OC(C)=O 107%
COc1ccc(NC(=O)/C(Cl)=C(/Cl)S(=O)Cc2ccccc2)cn1 (configuration not stated) 103%
